# Inconclusive results are not listed. Active and inactive are the calls of the source. The calls were made as follows, unless noted: active = hit-call score of the fitted dose curve at least 0.9, where 1 is the maximum; inactive = score below 0.9.
# What was measured:
# [1] = ATG_PBREM_CIS: Attagene CIS-FACTORIAL HepG2 Assay for human Phenobarbital-responsive Enhancer Module (PBREM) (AID 2282955); settings: HepG2 PBREM cis-reporter, Attagene multiplexed transcription; actives raise or lower the signal
# In short: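 Cells were transfected with cis-element reporter units and treated for 24 h, after which RNA was extracted and reporter transcripts measured by RT-PCR and capillary electrophoresis.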
# [2] = ATG_PXRE_CIS: Attagene CIS-FACTORIAL HepG2 Assay for human Pregnane X Receptor Element (PXRE) (AID 2282957); settings: HepG2 Attagene CIS-FACTORIAL PXRE reporter, mRNA; actives raise or lower the signal
# In short: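 HepG2 cells transiently transfected with cis-element-driven multiplexed reporter units; after 24 h chemical exposure, reporter mRNA measured by RT-PCR, 6-FAM labelling, HpaI digestion and capillary electrophoresis. Bidirectional fitting relative to DMSO.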
# [3] = ATG_PPRE_CIS: Attagene CIS-FACTORIAL HepG2 Assay for human Peroxisome Proliferator-activated Response Element (PPRE) (AID 2282958); settings: HepG2 PPRE cis-element reporter, Attagene transcription factor profiling; actives raise or lower the signal
# In short: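 In this cell-based multiplex, a PPRE cis element drives a reporter sequence in transiently transfected HepG2 cells. Following 24 h treatment, labeled cDNA amplicons are sized and quantified by capillary electrophoresis, with DMSO defining baseline.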
# [4] = ATG_RORE_CIS: Attagene CIS-FACTORIAL HepG2 Assay for human RAR-related Orphan Receptor Element (RORE) (AID 2282959); settings: HepG2 Attagene cis-factorial RORE reporter, mRNA; actives raise or lower the signal
# In short: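 Endogenous factor activity at a cis response element is read as reporter transcript levels in HepG2 cells, 24 h post-dose. Transcripts are quantified by RT-PCR with capillary electrophoresis, and data fitted in both directions against DMSO.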
# [5] = ATG_Sox_CIS: Attagene CIS-FACTORIAL HepG2 Assay for human SRY-box transcription factor (SOX) (AID 2282960); settings: HepG2 Attagene cis-factorial SOX reporter, mRNA; actives raise or lower the signal
# In short: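 Measures mRNA induction of a SOX1-associated reporter in HepG2 after 24 h dosing. Fluorescently labelled RT-PCR fragments are separated by capillary electrophoresis, and gain or loss relative to DMSO control is fitted.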
# [6] = biological target: Transcription factor Sp1 (Homo sapiens) (UniProt P08047); assay: ATG_Sp1_CIS: Attagene CIS-FACTORIAL HepG2 Assay for human Specificity Protein 1 (Sp1) (AID 2282961); settings: HepG2 Sp1 cis-reporter transcription, actives raise or lower the signal
# In short: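 Cells: HepG2, transiently transfected with cis-regulated multiplexed reporters. Exposure: 24 h. Detection: reporter transcripts amplified, fluorescently labeled, restriction-digested and sized by capillary electrophoresis. Analysis: bidirectional fit relative to DMSO.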
# [7] = ATG_SREBP_CIS: Attagene CIS-FACTORIAL HepG2 Assay for human Sterol Regulatory Element Binding (SREBP) (AID 2282962); settings: HepG2 Attagene cis-factorial SREBP reporter, mRNA; actives raise or lower the signal
# In short: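 HepG2 cells transiently transfected with multiplexed cis-promoter reporter units sensing endogenous transcription factors; reporter mRNA measured 24 h after dosing by RT-PCR, 6-FAM labeling, HpaI digestion and capillary electrophoresis. Bidirectional fit versus DMSO.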
# [8] = biological target: Signal transducer and activator of transcription 3 (Homo sapiens) (UniProt P40763); assay: ATG_STAT3_CIS: Attagene CIS-FACTORIAL HepG2 Assay for human Signal Transducer and Activator of Transcription 3 (STAT3) (AID 2282963); settings: HepG2, Attagene cis-factorial STAT3 reporter transcription; actives raise or lower the signal
# In short: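 HepG2 cells transiently transfected with cis-element-driven multiple reporter transcription units; after 24 h chemical exposure, reporter mRNA measured by RT-PCR, 6-FAM primer-extension labelling, HpaI digestion and capillary electrophoresis. Bidirectional fitting versus DMSO baseline.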
# [9] = ATG_TA_CIS: Attagene CIS-FACTORIAL HepG2 Assay for human TA Basal Promoter (AID 2282964); settings: HepG2 Attagene CIS-factorial TA basal promoter reporter; actives raise or lower the signal
# In short: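 Multiplexed mRNA reporter assay, HepG2, 24 h. Reporter cDNA amplified, 6-FAM primer-extended, HpaI-cut, CE-sized; DMSO = negative control and baseline.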
# [10] = ATG_TCF_b_cat_CIS: Attagene CIS-FACTORIAL HepG2 Assay for human T-Cell-Factor with beta-catenin (TCF/b-cat) (AID 2282965); settings: HepG2 TCF/beta-catenin cis-reporter transcription, actives raise or lower the signal
# In short: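 HepG2 cells transiently transfected with multiple cis-promoter-regulated reporter transcription units, so endogenous transcription factor activity is measured. Reporter mRNA read 24 hours after dosing by RT-PCR, fluorescent labelling and capillary electrophoresis; bidirectional fitting against DMSO.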
# [11] = ATG_TAL_CIS: Attagene CIS-FACTORIAL HepG2 Assay for human TAL Basal Promoter (AID 2282966); settings: HepG2 Attagene cis-factorial TAL promoter reporter; actives raise or lower the signal;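 also: background control endpoint measuring basal TAL promoter reporter mRNA not a specific factor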
# In short: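 HepG2 cells transiently transfected with multiplexed cis-promoter reporter units, dosed 24 h. Reporter mRNA quantified by RT-PCR, 6-FAM labelling, HpaI digestion and capillary electrophoresis; TAL basal promoter serves as background control, fitted bidirectionally versus DMSO.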
# [12] = ATG_TGFb_CIS: Attagene CIS-FACTORIAL HepG2 Assay for human Transforming Growth Factor (TGF) (AID 2282967); settings: HepG2 Attagene CIS TGFb reporter, mRNA transcription; actives raise or lower the signal
# In short: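 Transcript-level reporter readout: HepG2 transfectants, 24 h exposure, RNA to cDNA, reporter-specific PCR, fluorescent primer extension, capillary sizing against ROX standards. Gain- or loss-of-signal relative to DMSO.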
# [13] = ATG_VDRE_CIS: Attagene CIS-FACTORIAL HepG2 Assay for human Vitamin D Receptor Element (VDRE) (AID 2282968); settings: HepG2 VDRE cis-reporter transcription, actives raise or lower the signal
# In short: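 HepG2 cells transiently transfected with cis-element reporter units, dosed 24 h; reporter mRNA measured by RT-PCR, 6-FAM labeling, HpaI digestion and capillary electrophoresis. Activity fitted bidirectionally against DMSO baseline.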
# [14] = biological target: Nuclear receptor subfamily 1 group I member 3 (Homo sapiens) (UniProt Q14994); assay: ATG_CAR_TRANS: Attagene TRANS-FACTORIAL HepG2 Assay for human Constitutive Androstane Receptor (CAR) (AID 2282969; active = hit-call score of the fitted dose curve at least 0.9, where 1 is the maximum;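 also: activators raise reporter mRNA above DMSO so AC50 marks induction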); settings: HepG2 Attagene TRANS-FACTORIAL CAR reporter
# In short: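 HepG2 cells transiently transfected with multiplexed GAL4-UAS reporter units expressing chimeric NR-Gal4 proteins; compound exposure 24 h. Reporter mRNA measured by RT-PCR, 6-FAM labelling, HpaI digestion and capillary electrophoresis; gain-of-signal fitted against DMSO baseline.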
# [15] = biological target: X-box-binding protein 1 (Homo sapiens) (UniProt P17861); assay: ATG_Xbp1_CIS: Attagene CIS-FACTORIAL HepG2 Assay for human X-box Binding Protein 1 (XBP1) (AID 2282972); settings: HepG2 XBP1 cis-element reporter, Attagene multiplex; actives raise or lower the signal
# In short: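 HepG2 cells transiently transfected with multiple cis-element reporter units report endogenous TF activity; 24 h exposure, then reporter mRNA measured by RT-PCR, 6-FAM labelling, HpaI digestion and capillary electrophoresis. Bidirectional fitting versus DMSO.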
# [16] = ATG_GAL4_TRANS: Attagene TRANS-FACTORIAL HepG2 Assay for GAL4 (Internal Marker) (AID 2282976; active = hit-call score of the fitted dose curve at least 0.9, where 1 is the maximum); settings: HepG2 Attagene TRANS GAL4 internal marker reporter
# In short: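 Background-control readout: GAL4-UAS reporter transcript in transiently transfected HepG2 cells after 24 h compound exposure. Measured by RT-PCR, 6-FAM primer extension, HpaI digest and capillary electrophoresis; gain-of-signal fit versus DMSO.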
# [17] = ATG_M_19_TRANS: Attagene TRANS-FACTORIAL HepG2 Assay for M19 Transcription Factor (Internal Marker) (AID 2282974; active = hit-call score of the fitted dose curve at least 0.9, where 1 is the maximum); settings: HepG2 Attagene TRANS-FACTORIAL M19 internal marker reporter
# In short: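 Reporter mRNA induction was measured in transfected HepG2 cells 24 h after dosing. Endpoint fitted upward relative to DMSO and serves as a background control within the multiplexed TRANS panel.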
# [18] = biological target: Steroid hormone receptor ERR1 (Homo sapiens) (UniProt P11474); assay: ATG_ERRa_TRANS: Attagene TRANS-FACTORIAL HepG2 Assay for human Estrogen-Related Receptor alpha (ERRa) (AID 2282971; active = hit-call score of the fitted dose curve at least 0.9, where 1 is the maximum); settings: HepG2 Attagene TRANS reporter, ERRa transactivation
# In short: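 HepG2 cells transiently transfected with GAL4-UAS reporter units and chimeric NR-Gal4 constructs; after 24 hour compound incubation, reporter mRNA quantified by RT-PCR, fluorescent labelling and capillary electrophoresis, gain of signal versus DMSO.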
# [19] = biological target: Estrogen receptor (Homo sapiens) (UniProt P03372); assay: ATG_ERa_TRANS: Attagene TRANS-FACTORIAL HepG2 Assay for human Estrogen Receptor alpha (ERa) (AID 2282970; active = hit-call score of the fitted dose curve at least 0.9, where 1 is the maximum); settings: HepG2 Attagene TRANS ERa GAL4 reporter, mRNA
# In short: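 HepG2 cells transiently transfected with multiplexed GAL4-UAS reporter units read out chimeric NR-Gal4 activity. After 24 h compound exposure, reporter mRNA was quantified by RT-PCR, 6-FAM labeling, HpaI digestion and capillary electrophoresis, relative to DMSO.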
# [20] = biological target: Paired box protein Pax-6 (Homo sapiens) (UniProt P26367); assay: ATG_Pax6_CIS: Attagene CIS-FACTORIAL HepG2 Assay for human Paired Box 6 (PAX6) (AID 2282956); settings: HepG2 CIS-FACTORIAL PAX6 reporter transcription, RNA readout; actives raise or lower the signal
# In short: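 HepG2 cells transiently transfected with cis-promoter-driven multiplexed reporter units sensing endogenous transcription factor activity; 24 h chemical exposure. Reporter mRNA quantified by RT-PCR, 6-FAM labelling, HpaI digestion and capillary electrophoresis; bidirectional fit versus DMSO baseline.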
# Sequence of Signal transducer and activator of transcription 3 (Homo sapiens) (P40763 whole entry, looked up): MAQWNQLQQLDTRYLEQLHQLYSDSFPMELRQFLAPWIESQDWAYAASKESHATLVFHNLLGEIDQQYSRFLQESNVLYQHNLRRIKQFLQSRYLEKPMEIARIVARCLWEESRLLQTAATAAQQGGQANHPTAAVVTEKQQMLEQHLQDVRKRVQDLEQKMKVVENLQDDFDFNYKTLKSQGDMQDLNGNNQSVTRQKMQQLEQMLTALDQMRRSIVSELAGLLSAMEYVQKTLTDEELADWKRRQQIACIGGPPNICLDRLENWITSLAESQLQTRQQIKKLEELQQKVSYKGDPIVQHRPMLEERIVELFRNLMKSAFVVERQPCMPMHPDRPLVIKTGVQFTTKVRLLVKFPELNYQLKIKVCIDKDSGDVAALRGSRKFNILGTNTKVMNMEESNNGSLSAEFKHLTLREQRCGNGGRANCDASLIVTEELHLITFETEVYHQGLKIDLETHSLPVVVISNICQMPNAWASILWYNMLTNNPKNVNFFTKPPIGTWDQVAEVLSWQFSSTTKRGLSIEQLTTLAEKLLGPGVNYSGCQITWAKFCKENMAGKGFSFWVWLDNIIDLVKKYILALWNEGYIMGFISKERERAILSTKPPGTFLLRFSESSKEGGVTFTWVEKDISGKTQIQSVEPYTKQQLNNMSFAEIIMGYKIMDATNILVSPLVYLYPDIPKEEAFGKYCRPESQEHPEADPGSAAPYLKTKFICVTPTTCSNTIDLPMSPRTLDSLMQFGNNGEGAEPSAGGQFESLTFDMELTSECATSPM
# Sequence of Steroid hormone receptor ERR1 (Homo sapiens) (P11474 whole entry, looked up, the tested form may be a part): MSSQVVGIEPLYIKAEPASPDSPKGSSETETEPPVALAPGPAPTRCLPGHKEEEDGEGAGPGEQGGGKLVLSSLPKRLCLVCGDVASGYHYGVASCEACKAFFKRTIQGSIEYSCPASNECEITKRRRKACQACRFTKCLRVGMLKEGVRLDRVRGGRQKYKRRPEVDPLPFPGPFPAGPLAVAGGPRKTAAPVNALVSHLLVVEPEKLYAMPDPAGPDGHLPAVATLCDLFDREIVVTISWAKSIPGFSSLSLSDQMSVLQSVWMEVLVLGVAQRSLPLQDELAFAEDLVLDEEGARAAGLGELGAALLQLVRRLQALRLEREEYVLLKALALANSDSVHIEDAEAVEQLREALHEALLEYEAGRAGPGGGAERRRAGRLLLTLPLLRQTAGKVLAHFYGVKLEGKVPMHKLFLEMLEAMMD
# Sequence of Nuclear receptor subfamily 1 group I member 3 (Homo sapiens) (Q14994 whole entry, looked up, the tested form may be a part): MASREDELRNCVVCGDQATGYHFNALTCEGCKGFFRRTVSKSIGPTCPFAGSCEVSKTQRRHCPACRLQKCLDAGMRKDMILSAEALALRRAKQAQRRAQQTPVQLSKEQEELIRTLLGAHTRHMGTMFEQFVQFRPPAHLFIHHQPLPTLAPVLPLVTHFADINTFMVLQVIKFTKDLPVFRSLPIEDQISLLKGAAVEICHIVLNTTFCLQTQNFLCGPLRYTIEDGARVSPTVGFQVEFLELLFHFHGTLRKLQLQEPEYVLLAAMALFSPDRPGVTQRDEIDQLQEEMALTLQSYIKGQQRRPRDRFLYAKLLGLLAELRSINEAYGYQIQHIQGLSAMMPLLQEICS
# Sequence of Estrogen receptor (Homo sapiens) (P03372 whole entry, looked up, the tested form may be a part): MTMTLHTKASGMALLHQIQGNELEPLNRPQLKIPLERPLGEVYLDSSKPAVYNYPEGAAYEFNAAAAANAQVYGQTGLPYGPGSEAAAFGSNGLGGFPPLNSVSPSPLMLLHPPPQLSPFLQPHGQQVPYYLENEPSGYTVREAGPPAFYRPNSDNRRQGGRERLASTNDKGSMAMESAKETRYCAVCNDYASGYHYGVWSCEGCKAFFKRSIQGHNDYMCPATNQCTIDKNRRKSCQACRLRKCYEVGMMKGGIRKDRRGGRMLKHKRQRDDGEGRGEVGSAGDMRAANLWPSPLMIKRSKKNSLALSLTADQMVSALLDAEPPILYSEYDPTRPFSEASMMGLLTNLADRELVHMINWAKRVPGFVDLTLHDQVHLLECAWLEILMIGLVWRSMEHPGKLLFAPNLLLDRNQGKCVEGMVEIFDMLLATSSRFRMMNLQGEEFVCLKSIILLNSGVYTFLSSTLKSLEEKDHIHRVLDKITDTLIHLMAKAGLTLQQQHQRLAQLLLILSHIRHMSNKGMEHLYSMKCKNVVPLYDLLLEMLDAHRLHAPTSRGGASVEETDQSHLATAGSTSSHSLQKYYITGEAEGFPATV
# Sequence of Transcription factor Sp1 (Homo sapiens) (P08047 whole entry, looked up): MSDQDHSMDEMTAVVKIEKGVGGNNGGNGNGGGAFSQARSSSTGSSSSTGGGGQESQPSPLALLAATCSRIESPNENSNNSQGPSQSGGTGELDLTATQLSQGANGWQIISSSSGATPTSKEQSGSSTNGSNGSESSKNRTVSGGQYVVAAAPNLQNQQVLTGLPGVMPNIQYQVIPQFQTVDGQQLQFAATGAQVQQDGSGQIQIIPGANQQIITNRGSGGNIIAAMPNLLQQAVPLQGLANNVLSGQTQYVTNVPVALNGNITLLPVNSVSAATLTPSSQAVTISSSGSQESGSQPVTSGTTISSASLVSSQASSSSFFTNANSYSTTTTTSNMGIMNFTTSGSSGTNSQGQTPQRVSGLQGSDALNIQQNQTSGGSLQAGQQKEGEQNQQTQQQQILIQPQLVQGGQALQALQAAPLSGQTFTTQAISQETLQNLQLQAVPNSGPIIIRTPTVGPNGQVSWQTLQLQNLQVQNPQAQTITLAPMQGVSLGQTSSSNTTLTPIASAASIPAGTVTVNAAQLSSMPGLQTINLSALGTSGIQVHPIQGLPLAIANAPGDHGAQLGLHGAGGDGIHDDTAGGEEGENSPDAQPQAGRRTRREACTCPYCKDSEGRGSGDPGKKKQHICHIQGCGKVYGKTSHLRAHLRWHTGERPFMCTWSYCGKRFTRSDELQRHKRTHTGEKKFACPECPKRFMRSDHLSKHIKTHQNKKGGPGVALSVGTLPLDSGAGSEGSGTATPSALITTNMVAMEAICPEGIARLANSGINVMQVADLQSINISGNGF
# Sequence of Paired box protein Pax-6 (Homo sapiens) (P26367 whole entry, looked up): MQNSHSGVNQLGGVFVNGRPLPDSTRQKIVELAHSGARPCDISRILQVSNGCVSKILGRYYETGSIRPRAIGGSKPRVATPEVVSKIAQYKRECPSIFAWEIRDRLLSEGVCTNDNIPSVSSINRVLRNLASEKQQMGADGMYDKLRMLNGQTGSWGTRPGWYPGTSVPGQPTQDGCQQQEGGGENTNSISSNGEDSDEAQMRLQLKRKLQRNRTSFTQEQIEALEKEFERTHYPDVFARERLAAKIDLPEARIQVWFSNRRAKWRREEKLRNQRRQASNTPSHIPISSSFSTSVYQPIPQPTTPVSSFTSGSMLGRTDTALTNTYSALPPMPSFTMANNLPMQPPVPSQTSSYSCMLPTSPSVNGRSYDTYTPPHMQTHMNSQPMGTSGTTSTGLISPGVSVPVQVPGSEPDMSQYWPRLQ
# Sequence of X-box-binding protein 1 (Homo sapiens) (P17861 whole entry, looked up): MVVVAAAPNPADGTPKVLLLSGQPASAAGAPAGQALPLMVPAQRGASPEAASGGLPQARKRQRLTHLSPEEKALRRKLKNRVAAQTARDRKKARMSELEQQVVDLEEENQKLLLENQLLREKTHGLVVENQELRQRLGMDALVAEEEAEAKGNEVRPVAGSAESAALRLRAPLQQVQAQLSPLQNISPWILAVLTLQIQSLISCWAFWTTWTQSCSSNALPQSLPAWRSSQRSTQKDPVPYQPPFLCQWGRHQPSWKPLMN
smiles,measurement,setting,value
COC(=O)C(C)Oc1ccc(Oc2ncc(C(F)(F)F)cc2Cl)cc1 (stereo unspecified),AC50,[1],77.7 µM (active)
same,AC50,[2],14.1 µM (active)
same,AC50,[3],34.3 µM (active)
same,AC50,[4],64.6 µM (active)
same,outcome,[5],inactive
same,outcome,[6],inactive
same,outcome,[7],inactive
same,outcome,[8],inactive
same,outcome,[9],inactive
same,outcome,[10],inactive
same,outcome,[11],inactive
same,AC50,[12],133 µM (active)
same,AC50,[13],42.8 µM (active)
same,outcome,[14],inactive
same,outcome,[15],inactive
same,outcome,[16],inactive
CCCCN(CCCC)CCCCCCN(CCCC)CCCC,outcome,[1],inactive
same,outcome,[2],inactive
same,outcome,[3],inactive
same,outcome,[4],inactive
same,outcome,[5],inactive
same,outcome,[6],inactive
same,outcome,[7],inactive
same,outcome,[8],inactive
same,outcome,[11],inactive
same,outcome,[12],inactive
same,outcome,[13],inactive
same,outcome,[14],inactive
same,outcome,[15],inactive
same,outcome,[17],inactive
C1COCO1,outcome,[1],inactive
same,outcome,[2],inactive
same,outcome,[3],inactive
same,outcome,[5],inactive
same,outcome,[6],inactive
same,outcome,[7],inactive
same,outcome,[8],inactive
same,outcome,[9],inactive
same,outcome,[10],inactive
same,outcome,[11],inactive
same,outcome,[13],inactive
same,outcome,[18],inactive
same,outcome,[15],inactive
same,outcome,[17],inactive
NC(N)=S,outcome,[1],inactive
same,outcome,[2],inactive
same,outcome,[4],inactive
same,outcome,[5],inactive
same,outcome,[6],inactive
same,outcome,[7],inactive
same,outcome,[8],inactive
same,outcome,[9],inactive
same,outcome,[10],inactive
same,outcome,[11],inactive
same,outcome,[12],inactive
same,outcome,[13],inactive
same,outcome,[16],inactive
CCCCC(CC)COCCO (stereo unspecified),outcome,[1],inactive
same,outcome,[2],inactive
same,outcome,[3],inactive
same,outcome,[4],inactive
same,outcome,[5],inactive
same,outcome,[6],inactive
same,outcome,[7],inactive
same,outcome,[8],inactive
same,outcome,[9],inactive
same,outcome,[11],inactive
same,outcome,[12],inactive
same,outcome,[13],inactive
same,outcome,[14],inactive
same,outcome,[19],inactive
same,outcome,[15],inactive
same,outcome,[16],inactive
CCCCOC(=O)C(C)OC(=O)CCC (stereo unspecified),outcome,[20],inactive
same,outcome,[2],inactive
same,outcome,[3],inactive
same,outcome,[4],inactive
same,outcome,[5],inactive
same,outcome,[6],inactive
same,outcome,[7],inactive
same,outcome,[8],inactive
same,outcome,[9],inactive
same,outcome,[10],inactive
same,outcome,[11],inactive
same,outcome,[12],inactive
same,outcome,[13],inactive
same,outcome,[18],inactive
same,outcome,[15],inactive
same,outcome,[16],inactive
Nc1ccc(O)c(N)c1,outcome,[1],inactive
same,outcome,[2],inactive
same,outcome,[4],inactive
same,outcome,[5],inactive
same,outcome,[6],inactive
same,outcome,[7],inactive
same,outcome,[8],inactive
same,outcome,[9],inactive
same,outcome,[10],inactive
same,outcome,[11],inactive
same,outcome,[13],inactive
same,outcome,[18],inactive
same,outcome,[15],inactive
same,outcome,[17],inactive
same,outcome,[16],inactive
CCCCC/C=C\C=C\C(=O)OCC,AC50,[20],62.9 µM (active)
same,AC50,[2],1.51 µM (active)
same,AC50,[3],4.97 µM (active)
same,outcome,[4],inactive
same,AC50,[5],28.4 µM (active)
same,AC50,[6],28.7 µM (active)
same,outcome,[7],inactive
same,outcome,[8],inactive
same,outcome,[9],inactive
same,outcome,[10],inactive
same,outcome,[11],inactive
same,AC50,[12],74.2 µM (active)
same,outcome,[13],inactive
same,outcome,[19],inactive
same,AC50,[15],61.1 µM (active)
O=S1(=O)CC(Cl)(Cl)C(Cl)(Cl)C1,AC50,[20],5.97 µM (active)
same,outcome,[2],inactive
same,outcome,[3],inactive
same,outcome,[4],inactive
same,outcome,[5],inactive
same,outcome,[6],inactive
same,outcome,[7],inactive
same,outcome,[8],inactive
same,outcome,[9],inactive
same,outcome,[10],inactive
same,outcome,[11],inactive
same,outcome,[12],inactive
same,AC50,[13],3.71 µM (active)
same,outcome,[19],inactive
same,outcome,[18],inactive
same,outcome,[15],inactive
same,outcome,[17],inactive
